Source: PubChem
USP1-UAF1 inh: inhibitors of human USP1/UAF1 deubiquitinase | O94782 | recombinant USP1/UAF1, Ub-Rhodamine cleavage fluorescence | Potency, µM (doses to about 57.1 µM), hits mostly inhibitors | hit rate 0.23% among 390,000 | AID 743255; also: nearly all actives have a fitted effect of over 60% in size
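USP1/UAF1 complex at 1 nM was preincubated with compound for 15 min at room temperature, then Ub-Rho substrate (150nM final) was added. Fluorescence (480/540 nm) was read kinetically, 6 reads every 60 seconds.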
Tau fibril FP: inhibitors of human tau fibril formation | P10636 | K18 P301L tau heparin fibrillization, Alexa594 FP, 6 h | Potency, µM (top dose mostly 57.7 µM), usual class: inhibitors | hit rate 0.39% among 280,000 | AID 1468; also: nearly all actives have a fitted effect of over 55% in size
Target sequence (P10636 561-689 P618L limits assumed): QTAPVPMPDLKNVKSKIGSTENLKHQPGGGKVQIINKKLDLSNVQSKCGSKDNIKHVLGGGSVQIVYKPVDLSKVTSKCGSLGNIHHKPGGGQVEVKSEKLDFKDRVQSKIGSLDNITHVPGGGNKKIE
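Steps: dispense K18 P301L tau (15 uM plus 0.24 uM Alexa 594 tracer, final) in pH 7 sodium acetate; add compound; add heparin (20 uM final); incubate 6 hr, 37 C; add ThT (30 uM final); after 1 hr ambient, read FP.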
FBPA coupling cs: coupling enzyme interference in Giardia aldolase counter-screen; hit rate 0.67% among 290,000; activity change, negative = inhibition, % at 58.2 µM, hits read low; coupling enzyme system counterscreen, AmpLite Red fluorescence; AID 2472; in the data active = activity change below about -30%
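Activity here indicates interference with the coupling reaction, not aldolase inhibition. Compounds at 57.5 uM final met coupling enzymes for 10 min at RT; substrate and AmpLite Red detection followed, with a 525/598 nm fluorescence read after 20 min.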
Tau ThT inhib: inhibitors of human tau fibril formation, thioflavin T binding; hit rate 2.1% among 270,000; Potency, µM (doses to about 57.4 µM), hits mostly inhibitors; P10636; AID 1460; recombinant tau K18 P301L, heparin-induced fibrillization, ThT fluorescence; also: nearly all actives have a fitted effect of over 55% in size
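Recombinant human tau K18 fragment […] carrying P301L, 15 uM unlabeled plus 0.24 uM Alexa 594-labeled, was fibrillized with 20 uM heparin in 100 mM sodium acetate pH 7 for 6 hr at 37 C; 30 uM ThT fluorescence read after 1 hr.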
Tau fluor cs: counter-screen for tau fibril formation inhibitors. hit rate 0.93% among 280,000. tau K18 P301L (four-repeat tau fragment) Alexa594 fluorescence, heparin fibrillization. Potency, µM (doses to about 57.7 µM); also: nearly all actives have a fitted effect of over 55% in size
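Human K18 P301L tau (15 uM unlabeled plus 0.24 uM Alexa 594-labeled, final) in 100 mM sodium acetate pH 7 was mixed with compound and 20 uM heparin and incubated 6 hr at 37 C.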
Numbers stand for hits; – = inactive; ? = inconclusive; · = not tested or not shown; ! = a repeat was not active; [ ] = remark or other dose. Hits are enriched below; roughly 2.3% of the tested compounds scored in any of these assays. Unless noted, calls follow the shape of the dose curve; as a rule, active = well fitted curve in the direction sought with a large enough effect; inconclusive = small, poorly fitted or top-dose-only effect, or another doubt; inactive = no such curve, though single readings can be large; an effect the other way counts as inactive or inconclusive.

SMILES	USP1-UAF1 inh	Tau fibril FP	FBPA coupling cs	Tau ThT inhib	Tau fluor cs
Oc1ccc(/C=N/NP(=S)(c2ccccc2)c2ccccc2)cc1O	–	–	–	?	14µM[quencher]
S=c1[nH]c2cc(Br)cnc2[nH]1	–	?	–	32µM	–
O=C(Nc1ccc(Br)cc1)c1cc(Br)cc(Br)c1O	·	–	–	13µM	?
CC1=NN(c2ccccc2)C(=O)C1/C=C1/C(=O)NC(=O)N(c2cccc(C)c2)C1=O (stereo unspecified)	·	–	–	?	–
O=C1NC(=O)N(Cc2ccccc2Cl)C(=O)/C1=C/N1CCOCC1	–	?	–	18µM	–
CCOc1ccc(NC(=O)CSc2oc(-c3ccccc3)nc2S(=O)(=O)c2ccc(Cl)cc2)cc1	–	–	·	–	?
N#CC(C#N)=NNc1ccc(S(=O)(=O)N2CCCC2)cc1	–	–	–	18µM	–
COc1ccc(OC)c(C(O)C(C)N)c1 (stereo unspecified)	–	–	–	–	–
CCCCn1c(NS(=O)(=O)c2ccccc2)c(C(=O)OCC)c2nc3ccccc3nc21	22µM	–	–	–	–
CCN(CC)C(=O)c1ccc2c(c1)C1C(Cl)C(Sc3ccccc3[N+](=O)[O-])CC1C(C(=O)O)N2 (stereo unspecified)	?	?	–	?	?
O=C(Nc1cccc(C(=O)Nc2cc(C(=O)Nc3ccc([S+](=O)([O-])[O-])c4cc([S+](=O)([O-])[O-])cc(SOOO)c34)ccc2F)c1)Nc1cccc(C(=O)Nc2cc(C(=O)Nc3ccc([S+](=O)([O-])[O-])c4cc([S+](=O)([O-])[O-])cc([S+](=O)([O-])[O-])c34)ccc2F)c1	·	·	–	·	·
N/C(=N\N=C/c1ccc(-c2ccc(O)c(C(=O)O)c2)o1)N[N+](=O)[O-]	–	–	–	4.5µM	?
Oc1c(Br)cc(Br)cc1Oc1ccc(Br)cc1Br	·	?	–	32µM	?
Cn1cccc1/C=C1/C(=O)NC(=S)N(Cc2ccc(F)cc2)C1=O	–	35µM	–	·	11µM[quencher]
COc1ccc(C(=O)O)cc1OC	–	–	–	–	–
CN1CCc2nc(SCc3ccccc3Br)c(C#N)cc2C1	–	–	–	?	?
Cc1ccccc1N1C(=O)CC(=O)NC1=O	–	?	–	16µM	–
Cc1cc(C)cc(OCC(=O)Nc2ccc(-c3nc4ccccc4s3)cc2)c1	–	–	·	?	–
COc1ccc(OC)c(N2C(=O)NC(=O)/C(=C\c3ccc([N+](=O)[O-])s3)C2=O)c1	?	?	–	11µM	?
O=C1NC(=O)N(CCc2ccc(F)cc2)C(=O)/C1=C/c1cccs1	–	–	–	?	–
O=C1NC(=O)C(=O)C(=O)N1	·	2.8µM	-60	2.5µM	–
O=c1[nH]c(=S)[nH]c(O)c1N=Nc1cc2c(cc1[N+](=O)[O-])OCO2	–	–	–	13µM	–
COc1ccc(N=Nc2c(O)[nH]c(=S)[nH]c2=O)cc1	–	–	–	2.8µM	–
O=C1NC(=O)c2c1c1c3ccccc3[nH]c1c1[nH]c3ccccc3c21	·	–	–	?	14µM[quencher]
CC(C)c1ccc(Cc2cnc(NC(=O)c3ccc4c(c3)CC(c3ccccc3)OC4=O)s2)cc1 (stereo unspecified)	–	?	·	–	–
SMILES	USP1-UAF1 inh	Tau fibril FP	FBPA coupling cs	Tau ThT inhib	Tau fluor cs
CC(C)CCCC(C)C1CCC2C3=CC[C@@H]4CC(O)CC[C@@]4(C)C3CC[C@]21C (stereo partly specified)	·	–	–	?	–
CC[C@H](C)[C@H](NC(=O)CN)C(=O)N[C@@H](CC(C)C)C(=O)NCC(=O)N[C@@H](Cc1ccccc1)C(=O)N[C@H](C(=O)N[C@@H](Cc1ccccc1)C(=O)N[C@H](C(=O)N[C@@H](CC(C)C)C(=O)O)[C@@H](C)O)C(C)C	·	·	–	·	·
CN1C(=O)NC(=O)/C(=C/c2ccc([N+](=O)[O-])s2)C1=O	25µM	28µM	–	·	?
COc1ccc2c(c1)CCC1C2CC[C@@]2(C)C1CC[C@@H]2NCCCCCCN1C(=O)C=CC1=O (stereo partly specified)	·	–	·	–	–
CCC(C)N1C(=O)/C(=C/c2ccc3c(c2)CCN3CCCCl)C(=O)NC1=S (stereo unspecified)	–	?	–	32µM	?
CN1CCN(Cc2nc3ccccc3n2C)CC1	–	–	–	–	–
O=C(O)[C@@H]1Cc2[nH]cnc2C(c2cccnc2)N1 (stereo partly specified)	·	–	–	–	–
CN1C(=O)C(=Cc2ccc(N3CCCCCC3)o2)C(=O)N(C)C1=S	25µM	–	–	13µM	?
CC(C)OC(=O)Nc1cccc(Cl)c1	·	–	–	–	–
CCCCCC[C@H]1C(=O)O[C@H](C)[C@H](NC(=O)c2cccc(NC=O)c2O)C(=O)O[C@@H](C)[C@@H]1OC(=O)CC(C)C	·	–	–	–	?
CCN(CC)S(=O)(=O)c1cccc(N=Nc2c(O)n(CC)c(=S)n(CC)c2=O)c1	–	–	–	16µM	?
C[C@@]12CCC(=O)C[C@@H]1CC[C@@H]1[C@@H]2CC[C@]2(C)C(=O)CC[C@@H]12	·	–	–	–	–
COc1cccc(N2C(=O)NC(=O)/C(=C/c3ccc([N+](=O)[O-])s3)C2=O)c1	?	–	–	·	–
CC(=O)[C@H]1CC[C@H]2C3CC[C@H]4C[C@](C)(O)CC[C@]4(C)C3CC[C@]12C (stereo partly specified)	·	·	–	·	·
CCCCn1c(O)c(C(=O)/C=C/c2c[nH]c3ccccc23)c(=O)[nH]c1=O	25µM	?	–	·	–
CCOc1cccc(CC(=O)NCc2ccc3c(c2)CCN3C(=O)c2cccc(C)c2)c1OCC	–	–	·	?	–
O=C(O)c1cc(O)c(O)c(O)c1	·	2µM	–	1.3µM	4µM[quencher]
S=P(Nn1cnnc1)(c1ccccc1)c1ccccc1	–	–	–	–	–
Brc1ccc(Oc2ccc(Br)cc2Br)c(Br)c1	–	·	·	·	·
CC(C)N1CCN(c2ccc(O)cc2)CC1	–	?	-51	25µM	–
COc1cc2c(cc1OC)[C@@H]1C(=O)c3ccc(OC)c(CC=C(C)C)c3OC1CO2 (stereo partly specified)	·	–	–	–	–
CCOC(=O)c1c(NC(=O)c2c(N)n(CCCOC)c3nc4ccccc4nc23)sc2c1CCCC2	?	–	·	?	?
O=C1NC(=O)N(Cc2ccc(F)cc2)C(=O)/C1=C\c1ccc([N+](=O)[O-])s1	28µM	0.35µM	–	·	?
CC(C)Oc1ccc(C(=O)Nc2ccc3c(c2)CCCN3C(=O)c2cccs2)cc1	–	–	·	?	–
CCOc1ccccc1NC(=O)c1sc2nc3c(cc2c1N)CN(Cc1ccccc1)CC3	–	–	·	–	?
O=c1[nH]c(=S)[nH]c(O)c1N=Nc1cc(S(=O)(=O)Nc2ccc(Cl)cc2)ccc1Cl	–	·	·	·	·
OC12ONC(c3ccccn3)C1N1CCC2CC1 (stereo unspecified)	–	?	–	13µM	–
Cn1c(O)c(/C=C2\N=c3ccccc3=C2CCNC(=S)NC2CC2)c(=O)n(C)c1=O	–	?	–	11µM	–
Cc1cccc(N(C)S(=O)(=O)c2cc(-c3cnc(C4CC4)o3)ccc2C)c1	–	–	·	?	–
CC(=O)OC1CC(OC(C)=O)[C@]2(C)C(CC(OC(C)=O)[C@]3(C)C2CC[C@@]2(C)C(c4ccoc4)C[C@H]4O[C@]432)C1(C)C (stereo partly specified)	·	–	–	–	–
